The record followed here is PubChem BioAssay AID449728 (The Scripps Research Institute Molecular Screening Center, 2010).

By inhibition is commonly meant the change of the read-out against control, counted positive when it falls.

The whole screen tested about 330,000 compounds, of which about 900 (0.27%) were called active. The list comes from a sample in which actives are over-represented; it also holds similar structures and randomly drawn compounds. A number with no mark means an inactive call.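 The calls were made as follows: active = inhibition above the campaign's mean inhibition across all tested compounds plus 3 SD (cut at about 9.9% in these data); inactive = the rest.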

A short description of this assay: E. coli V3065 growth inhibition, primary screen, counter-screen for AddAB inhibitor project, absorbance, OD600 (AID 449728).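 Also: uninfected addAB+ strain grown without phage in ampicillin broth; 0% = DMSO wells and 100% = ciprofloxacin 0.95 µg/ml wells.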 Conditions: 18 h, at 11.9 µM, hits give high values. For orientation: The purpose of a counterscreen is to sort out artefacts and off-target activity.
Take `Nc1nonc1-n1nnc(C(=O)N/N=C/c2c[nH]c3ccccc23)c1-c1ccccc1`: the inhibition was 0%.

In the case of `O=C(O)c1cccc(NC(=S)N/N=C/c2c[nH]c3ccccc23)c1`, the inhibition is 0.08%.

Consider `CC(C)[C@H](NC(=O)c1ccc(F)cc1)C(=O)OCC(=O)NC(=O)c1cccn1C`, for which the inhibition is -1.29%.

`O=C(NCc1ccccn1)Nc1ccc(Cl)cc1`: the inhibition is -3.41%.

On to `CCc1c(C)nc2ncnn2c1N1CCC(C(=O)NCc2ccc3c(c2)OCO3)CC1`, for which the inhibition is -1.08%.

As to `O=C(NC(=S)Nc1ncccn1)c1ccccc1Br`, the inhibition is 0.5%.

`O=C(NCc1ccncc1)C(=O)NCc1ccco1`: the inhibition was -0.95%.

Consider `Cc1ccccc1NC(=O)NC1(C(=O)N2CCCC2)CCCCC1`, for which the inhibition was -1.26%.

`CCOC(=O)c1c(CC(C)C)csc1/N=C/C1=C(O)CCCC1=O`: the inhibition was -1.62%.

With `O=C(Nc1ccccc1F)C1C2C=CC3(O2)C1C(=O)N(c1cccnc1)C3C(=O)NC1CCCCC1` (stereo unspecified), the inhibition was -0.09%.

On to `CCn1cc(S(=O)(=O)c2cccc(C)c2)c(=O)c2cc(F)c(N3CCN(C)CC3)cc21`, for which the inhibition was -4.05%.

In the case of `CC(C)CC(=O)NC(=S)NNC(=O)c1cccc([N+](=O)[O-])c1`, the inhibition is -7.21%.

For the compound `COc1cc(OC)cc(-c2c(C#Cc3ccsc3)c3cc(-c4ccc(SC)cc4)ccc3n2C)c1`, the inhibition is 0.52%.

Regarding `CCCn1nc(Oc2nc(NC(C)C)nc(N(C)C)n2)ccc1=O`, the inhibition was -1.48%.

Regarding `Cc1nnc(N/N=C/C2CC=CCC2)[nH]c1=O` (stereo unspecified), the inhibition was -0.18%.

On to `COc1ccc2c(C(=O)c3ccc(C)cc3)n(CCC(N)=O)[n+]([O-])c2c1`, for which the inhibition was -1.03%.

For the compound `O=[N+]([O-])c1ccc(N=Cc2c(O)ccc3ccccc23)cc1`, the inhibition was 25% (active).

For `O=C1c2ccccc2C2=Nc3ccccc3SC(c3ccccc3F)C12` (stereo unspecified), the inhibition is 19.9% (active).

In the case of `CC(=O)Oc1ccccc1C(=O)Nc1ncc([N+](=O)[O-])s1`, the inhibition was 11.2% (active).

As to `O=C(CN1CCN(c2ccccn2)CC1)Nc1ccc(Br)cc1`, the inhibition is 2.27%.

For `NNC(=O)c1ccc(COCC(F)(F)C(F)F)cc1`, the inhibition was 3.04%.

Take `Cc1ccc(C)c(OCCC(=O)OCC(=O)NC(=O)NCc2ccccc2)c1`: the inhibition is 0.73%.

Consider `CCC1(C)Cc2c(sc3[nH]c(=S)n(Cc4ccccc4)c(=O)c23)CO1` (stereo unspecified), for which the inhibition is -1.73%.

As to `Cc1nn2c3cc(N4CCOCC4)ccc3nc2c2ccccc12`, the inhibition is 0.55%.

For the compound `CCOC(=O)c1ccc(NC(=O)Cn2cnc3cc(C)c(C)cc32)cc1`, the inhibition was 16.7% (active).

In the case of `CC1CCN(C(=O)Cn2cc(C(=O)c3ccco3)c3ccccc32)CC1`, the inhibition is -0.18%.

Take `C=C1c2c(Cl)ccc(O)c2C(O)=C2C(=O)[C@]3(O)C(O)=C(C(N)=O)C(=O)[C@@H](N(C)C)[C@@H]3[C@@H](O)C12` (stereo partly specified): the inhibition was 103% (active).

For the compound `COc1ccc(C(=O)NCC(=O)N/N=C/c2ccc([N+](=O)[O-])o2)cc1OC`, the inhibition is 5.52%.

Consider `COc1ccc(C)cc1N(CC(=O)NC(C)c1ccccc1)S(C)(=O)=O` (stereo unspecified), for which the inhibition is 0.84%.

Turning to `CCn1c(=O)c(C(=O)NCc2ccc3c(c2)OCO3)c(O)c2ccccc21`, the inhibition was 0.18%.

For `Cc1cccc(NC(=O)c2ccc([N+](=O)[O-])o2)c1`, the inhibition was 27.2% (active).

Take `O=C1c2ccccc2C(=O)N1CCC(O)C[N+](=O)[O-]` (stereo unspecified): the inhibition is 3.02%.

For the compound `COc1ccc(NC(=O)CSc2nc(SC)ns2)c(OC)c1`, the inhibition was -1.11%.

Regarding `COCCn1c(SCC(=O)Nc2cc(OC)ccc2OC)nc2c(c1=O)SC(C)C2` (stereo unspecified), the inhibition is -0.66%.

With `O=C(Nc1ccc(Br)cn1)c1ccc([N+](=O)[O-])o1`, the inhibition was 32.3% (active).

Consider `Cc1cccc(NC(=O)Cn2cc(C(=O)c3ccco3)c3ccccc32)c1`, for which the inhibition is 16.6% (active).

Regarding `CC(=O)c1c(C)n([O-])c2ccccc2[n+]1=O`, the inhibition was 30.7% (active).

Turning to `Cc1occc1C(=O)NC1CCCN(Cc2ccc(CC(C)C)cc2)C1` (stereo unspecified), the inhibition was -0.68%.

As for `COc1ccc(CSc2nnnn2-c2ccc(O)cc2)cc1F`, the inhibition is -0.34%.

`Oc1c(Br)cccc1/C=N/Nc1c(F)c(F)c(F)c(F)c1F`: the inhibition was 0.5%.

As to `COc1ccc(OC)c(CCNC(=O)c2nn(C)c3c2CS(=O)(=O)c2ccccc2-3)c1`, the inhibition is 0.84%.
